{"source": "PubChem BioAssay (NCATS)", "note": "Calls of active or inactive are those of the source. No rule for the calls is given here. Potency is read from the fitted curve at half-maximal effect.", "data": [{"test_system": "HIV-1 nucleocapsid protein NCp7 (binding to TG oligonucleotide)", "test": "HIV Nucleocapsid (AID 346);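 also: potency is for inhibitors that block NC binding and lower polarization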", "conditions": "HIV-1 NC / fluorescein-TGTGTGTG probe, fluorescence polarization", "method_in_brief": "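HIV-1 NC (100 nM) binding to fluorescein-labelled ssDNA TG4xF (10 nM) in Hepes pH 7.5, 250mM NaCl, 1uM ZnCl2, TCEP and 2-mercaptoethanol; compounds pin-transferred, 1 hr room temperature, fluorescence polarization read on CCD imager.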", "values": [{"smiles": "CNc1nc(-c2cccc(C#N)c2)nc2ccccc12", "Potency": "> 20 µM (inactive)"}, {"smiles": "COc1ncc2nc(CCc3ccccc3)c(=O)n(CCc3ccccc3)c2n1", "Potency": "> 20 µM (inactive)"}, {"smiles": "CN1CCN(c2nc(-c3ccccc3C(F)(F)F)nc3ccccc23)CC1", "Potency": "> 20 µM (inactive)"}, {"smiles": "O=C(c1cnccn1)N1CCC[C@@]2(CCN(c3ncccn3)C2)C1", "Potency": "> 20 µM (inactive)"}, {"smiles": "CC(=O)N1CCC2(CCCN(C(=O)Nc3cccc(F)c3)C2)CC1", "Potency": "> 20 µM (inactive)"}, {"smiles": "c1cncc(-c2ccc3ncnc(NC4CCNCC4)c3c2)c1", "Potency": "> 20 µM (inactive)"}, {"smiles": "Cc1noc(C)c1-c1nc(N(C)Cc2ccco2)c2ccccc2n1", "Potency": "> 20 µM (inactive)"}, {"smiles": "O=C(Nc1ccccc1)N1CCCC2(CCN(C(=O)c3cnccn3)CC2)C1", "Potency": "> 20 µM (inactive)"}, {"smiles": "COc1cccc(Cn2c(=O)cnc3cnc(Nc4cccc(OC)c4)nc32)c1", "Potency": "> 20 µM (inactive)"}, {"smiles": "CN(Cc1ccco1)c1cc(-c2ccccc2C(F)(F)F)ncn1", "Potency": "> 20 µM (inactive)"}, {"smiles": "COCCn1c(=O)c(C)nc2cnc(N3CCNCC3)nc21", "Potency": "> 20 µM (inactive)"}, {"smiles": "N#CCCn1c(=O)c(-c2cccs2)nc2cnc(Nc3ccccc3)nc21", "Potency": "> 20 µM (inactive)"}, {"smiles": "COc1cccc(-c2nccc(NCc3ccccc3OC)n2)c1", "Potency": "> 20 µM (inactive)"}, {"smiles": "Clc1ccccc1-c1ccc2ncnc(NCCN3CCOCC3)c2c1", "Potency": "> 20 µM (inactive)"}, {"smiles": "N#Cc1ccc(CN2CC3(CCN(C(=O)c4ccco4)CC3)C2)cc1", "Potency": "> 20 µM (inactive)"}, {"smiles": "COCCn1c(=O)c(-c2cc(F)cc(F)c2)nc2cnc(N3CCOCC3)nc21", "Potency": "> 20 µM (inactive)"}]}]}
